Values joined by “and” are separate entries in the source; they are usually repeats but may differ in a detail not shown here. Equal entries are not always repeated. Results filed as inconclusive are left out. A call without a number means that no potency is given here. A structure can be active in one record and inactive in another. Active and inactive are the calls of the source. Calls follow the shape of the dose curve; as a rule, active = well fitted cell-killing curve with a large enough effect in the repeat runs; inconclusive = weak or mixed curves; inactive = no such curve, though single readings can be large or run the other way.
Potency is read from the fitted curve at half-maximal effect.

The assay in a line: qHTS assay for identifying genotoxic compounds that show differential cytotoxicity against isogenic chicken DT40 cell lines with known DNA damage response pathways - Rad54/Ku70 mutant cell line (AID 743015). Also: nearly all actives have a fitted effect of over 60% in size. The conditions noted are these: DT40 Rad54/Ku70 mutant viability, CellTiter-Glo, 40 h; series mostly up to 66.8 µM. The text has this: National Center for Advancing Translational Sciences [NCATS]
NIH Chemical Genomics Center [NCGC]
U.S. Environmental Protection Agency [EPA]
National Institutes of Environmental Health Sciences [NIEHS]
National Toxicology Program [NTP]
U.S. Food and Drug Administration [FDA]
DNA repair pathways play a critical role in cellular homeostasis by repairing DNA damage induced by endogenous processes and xenobiotics. Isogenic chicken DT40 cell lines deficient in different DNA repair pathways can be used to identify genotoxic compounds and aid in characterizing the nature of the DNA damage induced. Two DNA repair-deficient cell lines with disrupted genes, Rad54/Ku70 or Rev3, were used to screen the Tox21 10K compound library. Possible genotoxicity was based on the presence of a significant increase in cytotoxicity in one or more of the DNA repair-deficient cell lines compared to that observed in the parental DNA repair-proficient cell line. CellTiter Glo viability assay (Promega, Madison, WI) was used to measure cell viability in these cells after compound treatment. This assay includes the data from the Rad54/Ku70 mutant cell line.
Tox21 Assay Protocol Summary:
300 DT40 mutant cells in 5 uL/well were dispensed into white, solid-bottom 1536-well plates using a Multidrop Combi (ThermoFisher Scientific, Waltham, MA) dispenser. After the assay plates were incubated at 37 C/5% CO2 for approximately 0.5 hour, 23 nL of compounds dissolved in DMSO, positive controls or DMSO only was transferred into the assay plate by a pintool work station (Kalypsys, San Diego, CA). The assay plates were incubated at 37 C/5% CO2 for 40 hours. After 5 uL per well of CellTiter-Glo reagent was added into each well of the assay plates, the plates were incubated for 30 min at room temperature and the luminescence intensity of the plates was measured using a ViewLux (PerkinElmer, Shelton, CT) plate reader.
For orientation: Quantitative high-throughput screening tests each substance at several concentrations.
For `Nc1nc(CC(=O)O)cs1`, the Potency result was “inactive”.

On to `CCCCOCCOCCOCCOCCO`, for which the Potency entry is “inactive”.

Turning to `c1ccc(CNCc2ccccc2)cc1`, the Potency is 43.3 µM (active).

On to `OCCC1CCCCN1` (stereo not given), for which the Potency entry is “inactive”.

`CCCCCCCCCCCCCCC1CO1` (stereo not given): the Potency entry is “inactive”.

In the case of `Cc1ccc(C)o1`, the Potency entry was “inactive”.

With `CC(=O)Nc1ccc(/C=N/NC(N)=S)cc1`, the Potency result was “inactive”.

Turning to `NCCCOCCOCCOCCCN`, the Potency is 7.7 µM (active).

`CCOC(=O)C1=NN(c2ccccc2)C(=O)C1`: the Potency result was “inactive”.

Consider `NC1CCN(c2nc3c(cc2F)c(=O)c(C(=O)O)cn3-c2ccc(F)cc2F)C1` (stereo not given), for which the Potency was 18.8 µM (active).

On to `C=CC(=O)OCCOC(=O)CCC(=O)O`, for which the Potency entry was “inactive”.

Take `Cn1c(=O)c2c(ncn2CC(O)CO)n(C)c1=O` (stereo not given): the Potency entry is “inactive”.

In the case of `CCOc1cc(OCC)c(C(=O)CCC(=O)O)cc1OCC`, the Potency entry is “inactive”.

In the case of `Cc1ccc(C(C)c2ccc(C)c(C)c2)cc1C`, the Potency entry is “inactive”.

`Cc1ccc2c(ccc3ccccc32)c1`: the Potency entry is “inactive”.

On to `N#CCc1cccc(C(F)(F)F)c1`, for which the Potency entry was “inactive”.

Take `CC(=O)CC(=O)c1ccccc1`: the Potency entry was “inactive”.

Turning to `SC1CCCC1`, the Potency result was “inactive”.

As to `CC(C)CC=O`, the Potency result is “inactive”.

Consider `O=C(O)Cc1cc(I)c(Oc2ccc(O)c(I)c2)c(I)c1`, for which the Potency entry is “inactive and 54.5 µM (active)”.

Consider `CCCCCCOC(=O)CCC`, for which the Potency result is “inactive”.

With `CC1(C)[C@H]2CC[C@]1(C)[C@H](O)C2`, the Potency entry is “inactive”.

Take `COCCCCCCCCOCCC[Si](C)(O[Si](C)(C)C)O[Si](C)(C)C`: the Potency is 6.11 µM (active).

For the molecule `CCOC(=O)CC(C)C`, the Potency result is “inactive”.

Take `O=C(C(=O)c1ccc(Br)cc1)c1ccc(Br)cc1`: the Potency result was “inactive”.

For the molecule `CN1CCN(C2=Nc3ccccc3Sc3ccc(Cl)cc32)CC1`, the Potency is 10.6 µM (active).

As for `COCCO`, the Potency entry was “inactive”.

On to `Cl/C(=C\n1cncn1)c1ccc(Cl)cc1Cl`, for which the Potency result was “inactive”.

Turning to `CC1=CC(=O)/C(=C(/C)O)C(=O)O1`, the Potency result was “inactive”.

For the molecule `CCCCCCCC/C=C\CCCCCCCC(N)=O`, the Potency result is “inactive”.

As to `c1ccc(OCc2ccc(CCCN3CCOCC3)cc2)cc1`, the Potency is 0.596 µM (active).

On to `C=CC(C)(CCC=C(C)C)OC(=O)c1ccccc1` (stereo not given), for which the Potency was 27.3 µM (active).

Consider `CCCCOC(O)CC` (stereo not given), for which the Potency entry was “inactive”.

For the molecule `CN(C)CC/C=C1\c2ccccc2COc2ccccc21`, the Potency was 29.8 µM (active).

Regarding `CC(=O)[C@@]1(O)CC[C@H]2[C@@H]3C[C@H](C)C4=CC(=O)CC[C@]4(C)[C@H]3CC[C@@]21C`, the Potency is 21.1 µM (active).

In the case of `CC(C(=O)O)c1ccc(-c2ccccc2)c(F)c1` (stereo not given), the Potency result is “inactive”.

As to `O=S(=O)(O)c1ccc(O)c2ncccc12`, the Potency result was “inactive”.

For the molecule `C[Si](C)O[Si](C)(C)O[Si](C)(C)O[Si](C)C`, the Potency result was “inactive”.

Turning to `CC(=O)OC/C=C/c1ccccc1`, the Potency result is “inactive”.

Turning to `CCc1nn(C2CCCCC2)c2cc(C3(C#N)CCC(C(=O)O)CC3)ccc12` (stereo not given), the Potency was 61.1 µM (active).

Values taken from PubChem BioAssay (Tox21).
